Measurements taken from ChEMBL document CHEMBL3988442, “University of Dundee, Small-Polar-MMV Screening Library” (2021).

Legend:
[1] = target: T1, Aspartate--tRNA(Asp/Asn) ligase (Mycobacterium tuberculosis (strain ATCC 25618 / H37Rv)) (UniProt P9WFW3); assay: Assay for Asp RNA synthetase-1 from Mycobacterium tuberculosis; assay type: functional; parameters: scale not given: direction of the effect not stated beside the values; settings: 30 µM; further: in the data most compounds retested in dose-response had high values
T1 sequence (whole entry): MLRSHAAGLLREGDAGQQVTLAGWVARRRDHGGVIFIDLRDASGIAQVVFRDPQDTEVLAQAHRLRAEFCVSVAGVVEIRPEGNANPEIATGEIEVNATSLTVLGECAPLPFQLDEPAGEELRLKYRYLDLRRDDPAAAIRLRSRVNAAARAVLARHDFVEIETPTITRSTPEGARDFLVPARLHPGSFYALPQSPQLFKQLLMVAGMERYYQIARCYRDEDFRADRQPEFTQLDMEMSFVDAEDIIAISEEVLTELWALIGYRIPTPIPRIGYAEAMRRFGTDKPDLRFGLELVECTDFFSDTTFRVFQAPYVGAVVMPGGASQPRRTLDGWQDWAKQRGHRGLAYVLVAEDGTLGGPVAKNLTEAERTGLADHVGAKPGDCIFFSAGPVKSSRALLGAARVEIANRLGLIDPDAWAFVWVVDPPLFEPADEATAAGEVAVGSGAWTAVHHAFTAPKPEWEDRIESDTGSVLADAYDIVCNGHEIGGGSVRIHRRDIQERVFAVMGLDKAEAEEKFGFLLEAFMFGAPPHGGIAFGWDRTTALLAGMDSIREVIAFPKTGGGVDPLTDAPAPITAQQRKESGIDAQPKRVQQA

[2] = target: Shiga toxin 2 (Escherichia coli O157:H7) (UniProt P09385+P09386); assay: E. coli 0.157:H7 Shiga Toxin SOP - stx2 screening assay; assay type: functional; parameters: scale not given: direction of the effect not stated beside the values; settings: 30 µM

**Q.** Which results are given for `COc1ccc(CN2CCC3(CC2)NC(=O)CC3c2ccncc2)cc1` (configuration not stated)?
**A.** Percent Effect [1]: 5.29%; Percent Effect [2]: 9.6%

**Q.** For `O=C(c1cnc(C2CC2)s1)N1CCCCC1Cn1cccn1` (configuration not stated), which Percent Effect [1] is on record?
**A.** The Percent Effect was -8.43%.

**Q.** What about the Percent Effect [2] of the same compound?
**A.** The Percent Effect was -18.5%.

**Q.** With `O=S(=O)(NC1=NCN(CCc2cccs2)CN1)c1ccccc1` as the compound, how does the Percent Effect [1] read?
**A.** The Percent Effect was -3.8%.

**Q.** What about the Percent Effect [2] of the same compound?
**A.** Its Percent Effect is -12.6%.

**Q.** How did the Percent Effect [1] turn out when `Cc1nc(O)c2nnn(C[C@H]3CCCN3C(=O)CCC3CCCC3)c2n1` was run?
**A.** The Percent Effect was 2.01%.

**Q.** What about the Percent Effect [2] of the same compound?
**A.** Its Percent Effect is 13%.

**Q.** What does the source list for `Cc1c(NC(=O)NCC(C)N2CCOCC2)cccc1OC(F)F` (configuration not stated)?
**A.** Percent Effect [1]: -1.79%; Percent Effect [2]: 3.31%

**Q.** Which results are given for `c1ccc(Cn2cc3c(n2)C(CNCc2ccco2)OCC3)nc1` (configuration not stated)?
**A.** Percent Effect [1]: 6.18%; Percent Effect [2]: -26.1%

**Q.** How did the Percent Effect [1] turn out when `N#Cc1ncn(CCC(=O)Nc2c(Cl)cccc2Cl)n1` was run?
**A.** Its Percent Effect is 6.68%.

**Q.** And the Percent Effect [2]?
**A.** The Percent Effect was -17.7%.

**Q.** How did the Percent Effect [1] turn out when `O=C1NC2(CCN(C(=O)c3ccccc3)CC2)CC1c1cccnc1` (configuration not stated) was run?
**A.** Its Percent Effect is -4.95%.

**Q.** What about the Percent Effect [2] of the same compound?
**A.** Its Percent Effect is -5.71%.

**Q.** What does the source list for `CO[C@H]1CCN(Cc2cccc(C)n2)[C@@H]2CN(Cc3cccnc3)C[C@H]12`?
**A.** Percent Effect [1]: -0.57%; Percent Effect [2]: -14.4%

**Q.** For `COc1ccccc1[C@@H]1CN(C(=O)c2csc(C)n2)C[C@H]1C(=O)O`, which Percent Effect [1] is on record?
**A.** Its Percent Effect is 2.17%.

**Q.** What about the Percent Effect [2] of the same compound?
**A.** The Percent Effect was -9.43%.

**Q.** Which Percent Effect [1] does the source give for `COCCCN1CCCN(C(C)C(=O)Nc2ccnn2C(C)C)CC1` (configuration not stated) here?
**A.** Its Percent Effect is -3.7%.

**Q.** And the Percent Effect [2]?
**A.** The Percent Effect was 11.2%.

**Q.** How did the Percent Effect [1] turn out when `CCc1csc(C2CCCN(C(=O)C3=NN(CC)C(=O)CC3)C2)n1` (configuration not stated) was run?
**A.** The Percent Effect was -5.86%.

**Q.** What about the Percent Effect [2] of the same compound?
**A.** The Percent Effect was -21.6%.

**Q.** How did the Percent Effect [1] turn out when `COc1cccc(CN(C)C(=O)CCC(=O)c2ccc(Cl)cc2)c1OC` was run?
**A.** Its Percent Effect is -1.19%.

**Q.** What about the Percent Effect [2] of the same compound?
**A.** The Percent Effect was -1.09%.

**Q.** Which results are given for `Cc1nc(CN2CCCC(Cn3cc(CCO)nn3)C2)c[nH]1` (configuration not stated)?
**A.** Percent Effect [1]: 0.881%; Percent Effect [2]: -6.46%

**Q.** With `O=C(C1=CCCC1)N1CCC[C@]2(C[C@@H](OCc3ccncc3)CO2)C1` as the compound, how does the Percent Effect [1] read?
**A.** Its Percent Effect is 5.27%.

**Q.** And the Percent Effect [2]?
**A.** The Percent Effect was -14.6%.

**Q.** Which Percent Effect [1] does the source give for `Cn1nc2c(cc1=O)CN(CCc1nc3ccccc3c(=O)[nH]1)CC2` here?
**A.** Its Percent Effect is 7.01%.

**Q.** And the Percent Effect [2]?
**A.** Its Percent Effect is 2.17%.

**Q.** For `COCCOCc1cccc(NC(=O)N2CCCC2c2ccncc2)c1` (configuration not stated), which Percent Effect [1] is on record?
**A.** The Percent Effect was -1.56%.

**Q.** What about the Percent Effect [2] of the same compound?
**A.** The Percent Effect was 18.6%.

**Q.** How did the Percent Effect [1] turn out when `COc1ccnc(N2CCN(C(=O)CN3CCCC3=O)CC2)n1` was run?
**A.** Its Percent Effect is -1.88%.

**Q.** And the Percent Effect [2]?
**A.** The Percent Effect was 13.5%.

**Q.** For `COc1ccc(CNC(C)c2ccc3[nH]c(=O)[nH]c3c2)cc1` (configuration not stated), which Percent Effect [1] is on record?
**A.** The Percent Effect was 2.66%.

**Q.** What about the Percent Effect [2] of the same compound?
**A.** The Percent Effect was -13.7%.

**Q.** What does the source list for `Cn1cc(CN2CCC3(CCCN(Cc4ccccn4)C3)CC2)cn1`?
**A.** Percent Effect [1]: -0.638%; Percent Effect [2]: -6.22%

**Q.** What does the source list for `O=C(NC1CCS(=O)(=O)C1)N1CCN(c2cnccn2)CC1` (configuration not stated)?
**A.** Percent Effect [1]: -1.72%; Percent Effect [2]: -8.56%

**Q.** With `CN1CCCN(C[C@@H]2CN(C(=O)CCC3CCCC3)C[C@@H]2CO)CC1` as the compound, how does the Percent Effect [1] read?
**A.** The Percent Effect was 6.99%.

**Q.** What about the Percent Effect [2] of the same compound?
**A.** The Percent Effect was -19.6%.

**Q.** What does the source list for `O=C(CCc1ccccc1)NCC1CCN(Cc2ccsc2)CC1`?
**A.** Percent Effect [1]: -3.19%; Percent Effect [2]: -9.05%

**Q.** With `O=C(c1cc(COc2ccc3c(c2)OCO3)[nH]n1)N1CCCC1` as the compound, how does the Percent Effect [1] read?
**A.** Its Percent Effect is 0.912%.

**Q.** What about the Percent Effect [2] of the same compound?
**A.** Its Percent Effect is -23.7%.

**Q.** Which Percent Effect [1] does the source give for `COC(=O)c1cccn1C1CCN(C(=O)c2cc(C)ccc2O)CC1` here?
**A.** The Percent Effect was 3.4%.

**Q.** What about the Percent Effect [2] of the same compound?
**A.** The Percent Effect was 21.2%.

**Q.** For `COCC1CN(CC2CC2)Cc2nn(C)cc21` (configuration not stated), which Percent Effect [1] is on record?
**A.** Its Percent Effect is 12.6%.

**Q.** What about the Percent Effect [2] of the same compound?
**A.** The Percent Effect was -5.39%.
